From PubChem BioAssay
The source made the active and inactive calls. Unless noted, how the calls were made is not given here.

What was measured:
[1] = kinase inhibitors against Plasmodium liver-stage infection, cell-based, known kinase inhibitor set, luminescence, hepatoma host viability (AID 624392); settings: Plasmodium liver stage in hepatoma cells, luciferase luminescence, concentration not given here; liver cell % of control: measured here: host liver cell viability; parasite % of control: stronger effect = lower value;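 further: infected cells incubated roughly two days before readout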
[2] = modulators of glucocorticoid suppression of NF-kB, cell-based, luciferase, IL-1B stimulus, dexamethasone (AID 624486); settings: NF-kB luciferase reporter, IL-1B + dexamethasone, luminescence; percent of negative control (+Dex): actives lie on both sides, concentration not given here; z-score: measured here: IL-1B alone, no Dex;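 on percent of negative control (+Dex): 100% = mean signal of vehicle control wells on the plate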
[3] = kinase inhibitors altering Pseudomonas killing of worms, whole organism (AID 651566);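 further: tested at 14 µM; sign flipped so higher z means a lower ratio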; settings: C. elegans killed by P. aeruginosa, survival ratio
[4] = activators of macrophage pro-inflammatory response, cell-based, murine, luminescence (AID 652131); settings: murine macrophage pro-inflammatory reporter, stronger effect = higher value
[5] = biological target: Cellular tumor antigen p53 (Homo sapiens) (UniProt P04637); test: kinase inhibitors altering GFP-p53 stability in HPV16-positive cells, imaging, known kinase inhibitor set, EGFP/DsRed ratio (AID 1053116); settings: stronger effect = higher value; EGFP object count: measured here: GFP-p53 positive objects count;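 further: cells exposed to compounds for 24 h at 37 °C before reading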
[6] = IRF3 reporter activation in THP-1 macrophages, cell-based, PMA-stimulated THP-1, luminescence (AID 1053176); settings: PMA-differentiated THP-1, IRF3 reporter luminescence; stronger effect = higher value
[7] = survival rescue of mitochondrial mutant cells in low glucose, primary screen, MELAS cybrids, Rieske KO mouse fibroblasts, CellTiter-Glo (AID 1508586;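 active means mean z-score across replicates of 1.96 or higher in either the MELAS or the Rieske mutant cell line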;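 further: z relative to plate mean and SD of compound and empty wells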)
[8] = MELAS cybrid survival, CellTiter-Glo 48 h, stronger effect = higher value
[9] = Rieske KO mouse fibroblast survival, CellTiter-Glo 72 h

Chain of Cellular tumor antigen p53 (Homo sapiens) (P04637 whole entry, looked up): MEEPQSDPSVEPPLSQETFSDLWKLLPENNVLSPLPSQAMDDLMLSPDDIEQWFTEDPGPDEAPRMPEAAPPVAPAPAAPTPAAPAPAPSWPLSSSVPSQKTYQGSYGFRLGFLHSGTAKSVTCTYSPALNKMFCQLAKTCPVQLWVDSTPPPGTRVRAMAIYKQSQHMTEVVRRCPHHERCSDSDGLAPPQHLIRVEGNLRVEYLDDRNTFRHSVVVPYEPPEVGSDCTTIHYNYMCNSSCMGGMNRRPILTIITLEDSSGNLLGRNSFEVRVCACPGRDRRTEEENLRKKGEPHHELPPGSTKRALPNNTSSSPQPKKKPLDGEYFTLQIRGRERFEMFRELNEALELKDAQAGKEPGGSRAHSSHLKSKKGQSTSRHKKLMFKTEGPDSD

Structure (SMILES) | liver cell % of control [1] [%] | parasite % of control [1] | percent of negative control (+Dex) [2] | z-score [2] | z-score [3] | z-score [4] | EGFP object count [5] | EGFP/DsRed ratio [5] | fraction signal [6] | z-score [7, 8] | z-score [7, 9]
COc1ccc(C2=C(N3CCc4ccccc43)C(=O)NC2=O)cc1 | 80.9 | 77.5% (inactive) | 84% (inactive) | -0.36 | 0.12 (inactive) | -0.139 (inactive) | 7.5 | 0.229 (inactive) | -0.0035 (inactive) | -0.15 (inactive) | -0.362
COc1ccccc1-c1cc(/C=C2\C(=O)Nc3ncc(Br)cc32)cc(Br)c1O | 102 | 116% (inactive) | 96% (inactive) | -0.115 | 0.69 (inactive) | -0.578 (inactive) | 1 | 0.142 (inactive) | 0.0015 (inactive) | -0.581 (inactive) | -0.341
c1cnn2ncc(-c3ccnc(NCCCN4CCOCC4)n3)c2c1 | 91.2 | 426% (inactive) | 57% (inactive) | -4.11 | 0.63 (inactive) | -1.59 (inactive) | 1.5 | 0.248 (inactive) | -0.004 (inactive) | -0.792 (inactive) | -0.375
COc1cccc(-n2ncc3c(N/N=C/c4ccc(C)cc4)ncnc32)c1 | 114 | 130% (inactive) | 105% (inactive) | 0.92 | -0.225 (inactive) | -0.468 (inactive) | 9.5 | 0.811 (inactive) | 0.0005 (inactive) | -0.521 (inactive) | 0.152
NS(=O)(=O)c1ccc(N=Nc2c(O)[nH]c3ccc(C(=O)NCc4ccncc4)cc23)cc1 | 77.7 | 86.4% (inactive) | 95% (inactive) | -0.595 | -0.105 (inactive) | 0.051 (inactive) | 8 | 0.126 (inactive) | -0.001 (inactive) | -0.207 (inactive) | -0.126
NS(=O)(=O)c1ccc(N=Nc2c(=O)[nH]c3ccc4[nH]cccc4c23)cc1 | 108 | 91% (inactive) | 144% (active) | 1.98 | 1.48 (inactive) | -1.63 (inactive) | 1.5 | 0.0128 (inactive) | -0.0065 (inactive) | 2.43 (active) | 0.199
COc1cc2c(cc1Nc1nc(N3CCc4ccccc43)c3cc[nH]c3n1)N(C(=O)CN(C)C)CC2 | 75 | 160% (inactive) | 104% (inactive) | 0.675 | 0.56 (inactive) | 0.168 (inactive) | 16.5 | 1.27 (inactive) | -0.0105 (inactive) | -0.598 | 2.39
Cc1ccc2c(-c3ccnc(Nc4ccc5c(c4)OCCO5)n3)c(-c3ccc(C(F)(F)F)cc3)nn2n1 | 142 | 33.6% (inactive) | 86% (inactive) | -0.095 | -1.23 (inactive) | 0.821 (inactive) | 1.5 | 0.0121 (inactive) | 0.002 (inactive) | -0.379 (inactive) | 0.474
COc1ccc(-c2nn3ncccc3c2-c2ccnc(Nc3ccc(F)c(F)c3)n2)cc1 | 177 | 16.9% (inactive) | 75.5% (inactive) | -0.785 | 1.61 (inactive) | -0.312 (inactive) | 4.5 | 0.039 (inactive) | 0.0025 (inactive) | 1.01 (inactive) | -0.0344
COc1cc(Nc2ncc(-c3ccccc3)o2)cc(OC)c1 | 105 | 156% (inactive) | 158% (inactive) | 5.51 | -1.38 (inactive) | 1.77 (inactive) | 3.5 | 0.0542 (inactive) | 0.0025 (inactive) | 0.0476 (inactive) | -0.415
N#Cc1c(NC(=O)c2ccc(F)cc2)sc2c1CCCC2 | 159 | 137% (inactive) | 246% (active) | 14.3 | -0.855 (inactive) | 3.47 (inactive) | 6 | 0.0854 (inactive) | -0.006 (inactive) | -0.073 (inactive) | 0.00203
Fc1cccc(COc2ccc(Nc3ncnc4sc(-c5ccco5)cc34)cc2Cl)c1 | 85.8 | 129% (inactive) | 89% (inactive) | -0.11 | 0.87 (inactive) | -0.392 (inactive) | 4.5 | 0.122 (inactive) | -0.0105 (inactive) | -0.906 (inactive) | -0.52
CCn1c(-c2nonc2N)nc2cncc(C(=O)N3CC[C@H](N)C3)c21 | 108 | 146% (inactive) | 76.5% (inactive) | -2.08 | -0.435 (inactive) | 1.55 (inactive) | 4 | 0.0807 (inactive) | -0.0035 (inactive) | -0.752 (inactive) | -0.175
COc1ccc(-c2coc3ncnc(N)c23)cc1 | 92.2 | 116% (inactive) | 84% (inactive) | -0.765 | 0.065 (inactive) | -0.443 (inactive) | 4 | 0.227 (inactive) | 0.002 (inactive) | -0.507 (inactive) | -0.245
CCCN1CCC(c2ccc(Nc3nc(Nc4cc(F)ccc4C(N)=O)c4cc[nH]c4n3)c(OC)c2)CC1 | 73 | 355% (inactive) | 72% (inactive) | -1.46 | 0.62 (inactive) | -0.577 (inactive) | 22.5 | 0.237 (inactive) | -0.0085 (inactive) | -0.472 | 7.31
COC(=O)Nc1nc2ccc(Oc3ccc(NC(=O)Nc4ccccc4)cc3)cc2[nH]1 | 96.2 | 260% (inactive) | 112% (inactive) | 1.13 | 0.065 (inactive) | 0.608 (inactive) | 17.5 | 0.664 (inactive) | -0.0025 (inactive) | -0.73 (inactive) | -0.00674
CC1=C(C(=O)Nc2ccc3[nH]ncc3c2)C(c2ccc(F)cc2)N=C(c2ccc(C(F)(F)F)nc2)N1 (stereo unspecified) | 102 | 138% (inactive) | 86% (inactive) | -1.21 | 0.02 (inactive) | 0.13 (inactive) | 2 | 0.0614 (inactive) | -0.004 (inactive) | -0.75 (inactive) | -0.3
C#Cc1cccc(Nc2ncnc3ccc(OCCCCNCCS(C)(=O)=O)cc23)c1 | 80.2 | 197% (inactive) | 70.5% (inactive) | -1.95 | 0.035 (inactive) | -0.695 (inactive) | 4 | 0.148 (inactive) | 0.0175 (inactive) | -0.125 (inactive) | -0.333
COC(=O)Nc1nc2ccc(Oc3ccc(NC(=O)Nc4cc(C(F)(F)F)ccc4F)cc3)cc2s1 | 100 | 360% (inactive) | 120% (inactive) | -1.24 | -0.21 (inactive) | -0.073 (inactive) | 18.5 | 0.414 (inactive) | 0 (inactive) | -0.628 (inactive) | -0.719
CCN1CCC(C(=O)NC2NNC3NNC(c4cccc(F)c4F)CC32)CC1 (stereo unspecified) | 73.6 | 144% (inactive) | 114% (inactive) | -0.315 | -0.46 (inactive) | 2.7 (inactive) | 15 | 0.326 (inactive) | -0.002 (inactive) | -0.831 (inactive) | -0.194
COc1cc2c(cc1Nc1nc(Nc3ccsc3C(N)=O)c3cc[nH]c3n1)N(C(=O)CN(C)C)CCC2(C)C | 67.7 | 290% (inactive) | 91% (inactive) | -0.245 | 0.455 (inactive) | 2.78 (inactive) | 3.5 | 0.0546 (inactive) | 0.001 (inactive) | 0.737 | 2.24
NS(=O)(=O)c1cccc(-c2cc3ccncc3cc2OCc2ccccc2)c1 | 147 | 183% (inactive) | 95% (inactive) | 0.36 | 1.48 (inactive) | -0.246 (inactive) | 3.5 | 0.215 (inactive) | -0.012 (inactive) | 2.15 (active) | 0.958
COc1cc2ncn(-c3cc(OCc4ccccc4C(F)(F)F)c(C(C)=O)s3)c2cc1OC | 97.8 | 91.8% (inactive) | 82.5% (inactive) | -0.63 | -0.4 (inactive) | -0.463 (inactive) | 5 | 0.118 (inactive) | 0.002 (inactive) | -0.657 (inactive) | 0.0101
COc1ccc2c(-c3ccnc(Nc4cccc(OC(F)(F)F)c4)n3)cnn2n1 | 77.9 | 166% (inactive) | 91% (inactive) | -0.08 | -0.6 (inactive) | -0.916 (inactive) | 5.5 | 0.0552 (inactive) | -0.005 (inactive) | 0.611 (inactive) | -0.245
COc1cccc(-c2c[nH]c3c(N/N=C/c4ccncc4)ncnc23)c1 | 72.3 | 30.4% (inactive) | 129% (inactive) | -0.36 | -0.245 (inactive) | -1.59 (inactive) | 4 | 0.121 (inactive) | 0.002 (inactive) | -0.187 (inactive) | 0.000787
Nc1nc(-c2ccc3c(c2)/C(=C\c2cc(Br)c(O)c(Br)c2)C(=O)N3)cs1 | 70.8 | 79.2% (inactive) | 86.5% (inactive) | -0.23 | 0.35 (inactive) | 2.85 (inactive) | 5.5 | 0.264 (inactive) | -0.002 (inactive) | -0.944 (inactive) | -0.14
